# Compound activity: PubChem, National Center for Advancing Translational Sciences (NCATS)
# Sm TGR inh: inhibitors of Schistosoma mansoni thioredoxin glutathione reductase | Q962Y6 | purified TGR, DTNB reduction, TNB absorbance 405 nm | Potency, µM (highest dose often 114 µM), actives largely listed as inhibitors | hit rate 3% among 360,000 | AID 485364; further: nearly all actives have a fitted effect of over 60% in size
#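 TGR 20 nM + NADPH 100 uM (dispensed conc.), cpd preinc 15 min RT; start with NADPH (500 uM addition) then DTNB (15 mM addition). Kinetic TNB absorbance, 405 nm filter. Four-parameter Hill fit across titration.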
# AmpC no deterg: inhibitors of E. coli AmpC beta-lactamase without detergent; Potency, µM (titrated, usually from 57.1 µM), hits mostly inhibitors; hit rate 0.52% among 330,000; AID 485341; AmpC nitrocefin hydrolysis, absorbance 480 nm, 0.0001% Triton; P00811; further: nearly all actives have a fitted effect of over 20% in size
# Target sequence (P00811 whole entry, looked up): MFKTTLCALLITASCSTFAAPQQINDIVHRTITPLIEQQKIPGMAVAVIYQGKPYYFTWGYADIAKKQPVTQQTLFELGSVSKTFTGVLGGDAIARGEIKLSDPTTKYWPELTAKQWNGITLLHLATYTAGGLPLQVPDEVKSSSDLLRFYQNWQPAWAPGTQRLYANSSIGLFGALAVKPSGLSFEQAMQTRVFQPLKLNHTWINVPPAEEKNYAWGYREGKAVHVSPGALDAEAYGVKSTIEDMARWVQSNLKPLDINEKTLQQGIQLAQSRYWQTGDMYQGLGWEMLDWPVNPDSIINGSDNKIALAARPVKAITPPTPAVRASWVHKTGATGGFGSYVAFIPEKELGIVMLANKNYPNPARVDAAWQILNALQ
#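 20 mM phosphate pH 7.0 + 0.01% (detergent screen) or 0.0001% Triton X-100; 5.3 nM AmpC reagent; cpd preinc 15 min RT; nitrocefin (800 uM stock) to start; A480 q20 s × 4 min; Activity was normalised to no-enzyme and no-compound control wells.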
# AMA1-RON2 inh: inhibitors of Plasmodium falciparum AMA1-RON2 interaction; AlphaScreen AMA1-biotinylated RON2 peptide binding; Potency, µM (top dose mostly 58.2 µM), actives largely listed as inhibitors; hit rate 0.2% among 360,000; further: nearly all actives have a fitted effect of over 45% in size
#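 AMA1 (3D7) with his tag at 25 nM final met compounds first, then biotinylated RON2 peptide at 25 nM; detection used donor plus acceptor beads, 10 µg/mL apiece, read by AlphaScreen after 30 min at room temperature.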
# AmpC inh detg: inhibitors of E. coli AmpC beta-lactamase with detergent; Potency, µM (top dose mostly 114 µM), usual class: inhibitors; hit rate 0.041% among 370,000; P00811; AID 485294; AmpC hydrolysis of nitrocefin, absorbance 480 nm, 0.01% Triton; further: nearly all actives have a fitted effect of over 25% in size
#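 20 mM phosphate pH 7.0 + 0.01% (detergent screen) or 0.0001% Triton X-100; 5.3 nM AmpC reagent; cpd preinc 15 min RT; nitrocefin (800 uM stock) to start; A480 q20 s × 4 min; Activity was normalised to no-enzyme and no-compound control wells.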
# FMDV inh: blocks foot and mouth disease virus. FMDV antiviral cell-based qHTS. Potency, µM (series often up to 57.9 µM), usual class: inhibitors. hit rate 1.2% among 410,000. AID 1159524; calls by dose curve; tested in HEK293T cells; further: read-out not given here; nearly all actives have a fitted effect of over 45% in size
# Hits are given with their value; 0 = inactive; ? = inconclusive; - = not tested or not shown; [ ] = remark or other dose. Shown are actives, neighbours in structure and some others; about 4.1% of the full set was active somewhere. Unless noted, the call rests on the fitted dose curve; in most records, active means well fitted curve in the direction sought with a large enough effect; inconclusive means small, poorly fitted or top-dose-only effect, or another doubt; inactive means no such curve, though single readings can be large; an effect the other way counts as inactive or inconclusive.
SMILES,Sm TGR inh,AmpC no deterg,AMA1-RON2 inh,AmpC inh detg,FMDV inh
Cc1nc(SCc2ccc(O)c([N+](=O)[O-])c2)c([N+](=O)[O-])[nH]1,40µM,0,0,0,?
COc1ccc(C(=O)Nn2c(SCC(=O)NCc3ccco3)nc3ccccc3c2=O)cc1,?,0,0,0,14µM
Cc1[nH]c2ccccc2c1C(C#N)(C#N)C1C(=O)c2ccccc2C1=O,45µM,14µM,0,0,0
NC(=O)COc1ccc(-c2noc(COc3ccc(Cl)cc3)n2)cc1,0,-,-,0,0
O=C(CSc1nccn1Cc1ccc(F)cc1)Nc1ccc2c(c1)OCO2,0,-,-,0,0
CCC(=O)c1ccc(OCC(O)Cn2c(C)nc3ccccc32)cc1 (stereo not drawn),0,0,0,0,?
Cc1nc(-c2ccccc2)sc1C(=O)/C=C/c1ccc(Cl)cc1,0,0,0,0,25µM
COc1ccc(N2CCN(S(=O)(=O)CCNC(=O)c3c(F)cccc3Cl)CC2)cc1,0,-,-,0,0
Cc1cc2nc(C(C)(C)C)c(Cc3ccsc3)n2c(C)c1Br,-,-,0,-,0
COc1cccc(NC(=O)Nc2nnc(CC(=O)NCc3ccccc3)s2)c1,0,25.1µM,0,0,0
COc1ccc(CSC(=N)N)cc1[N+](=O)[O-],0,0,0,0,0
COc1ccc(C(=O)Sc2nncc3ccccc23)cc1,20µM,0[11.4 µM],0,?,0
CCCn1nnc(NC(=O)/C=C/c2ccccc2)n1,0,0,0,0,0
Cc1ccc2nc(NC(=O)CSc3cc(C)[nH]c(=O)n3)sc2c1,0,-,-,0,0
COC(=O)CCn1c(C)cc(C(=O)COc2ccccc2C(N)=O)c1C,0,0,0,0,16µM
O=[N+]([O-])c1ccccc1C=NN1CCCCCC1,-,-,18µM,-,0
CN1CCc2c(C#N)c(N3CCCCC3)nc(N3CCOCC3)c2C1,-,-,0,-,0
NCC1OC(n2cnc3c(=O)[nH]c(N)nc32)C(O)C1O (stereo not drawn),-,-,-,-,0
Cc1cc(C)cc(CN2CCOc3ccc(CN4CCC(O)(c5cccnc5)CC4)cc3C2)c1,-,-,-,-,0
O=S(=O)(Nc1ccc(S(=O)(=O)N2CCCCC2)cc1)c1ccc(Br)s1,6.31µM,0,0,0,0
Cc1ccc(N2CC(NC(=O)/C=C\c3ccc4c(c3)OCO4)CC2=O)cc1C (stereo not drawn),0,-,-,0,0
COc1ccc(C2C=C(c3ccccc3)Nc3ncnn32)cc1 (stereo not drawn),32µM,0,0,0,0
CCOC(=O)N1CCC(Nc2c(-c3ccccc3)c(=O)c2=O)CC1,45µM,0,0,0,0
CN1N=C(C(=O)N2CCOc3ccc(CN4CCCC(C(=O)c5cccnc5)C4)cc3C2)CCC1=O (stereo not drawn),-,-,-,-,0
CCOc1ccc(-c2nc(SCC(=O)Nc3cc(F)ccc3F)n3[nH]c(=O)cc3n2)cc1,0,-,-,0,0
SMILES,Sm TGR inh,AmpC no deterg,AMA1-RON2 inh,AmpC inh detg,FMDV inh
O=C(CC(Nc1cccc(Cl)c1Cl)C(=O)OCC(=O)c1cccs1)c1ccccc1 (stereo not drawn),0,0,0,?,0
O=C1CC(N2CCN(c3ccccn3)CC2)C(=O)N1CC(c1ccccc1)c1ccccc1 (stereo not drawn),7.1µM,0,0,?,?
C=CC[C@H](CC(=O)N(CCO)Cc1ccccc1)C(=O)NC[C@H](OC(=O)[C@@H](CC=C)Cc1ccc(F)cc1)c1ccccc1,-,0,0,-,35.5µM
CCOc1ccc(-c2cc(NC(=O)Nc3cccc(C(C)=O)c3)c(C(=O)OC)s2)cc1,0,-,-,0,0
COCCCNC(=O)CCc1nnc(Cc2ccc(-c3ccccc3)cc2)o1,0,0,0,0,0
COCCCNC(=O)c1c(NC(=O)c2nc(S(C)(=O)=O)ncc2Cl)sc2c1CCCC2,5.6µM,-,-,0,0
Cc1cc(C(=O)COC(=O)c2ccc3c(c2)OCO3)c(C)n1Cc1cccs1,?,0,0,?,0
Cn1c(-c2ccc([N+](=O)[O-])cc2)nc2ccccc21,-,0,0,0,0
COC(=O)CCCC1=CC2=C(c3ccccc3)C(=O)C(C)(OC(=O)C3CCCC3)C(=O)C2=CN1Cc1ccco1 (stereo not drawn),22µM,0,0,0,0
CC(C)CC(=O)NC(Nc1ccccc1F)C(Cl)(Cl)Cl (stereo not drawn),0,0,0,0,0
CCc1c(C)nc2ncnn2c1NCCc1ccc(Cl)cc1,0,0,0,0,14µM
C(=C\c1sc(Nc2ccccc2)n[n+]1-c1ccccc1)/c1ccccc1,-,-,0,-,6.3µM
CCCCCCCn1c2c(c(=N)c3c1CCC3)CCCC2,-,0,0,0,3.16µM
COc1ccc(NS(=O)(=O)c2c(F)cccc2F)cc1S(=O)(=O)N1CCOCC1,40µM,0,0,0,0
C[N+]1(C)CCC(=C2c3ccccc3CC(=O)c3sccc32)CC1,28µM,0,0,0,0
Clc1ccc(-c2noc(-c3cccnc3N3CCN(c4ccccc4)CC3)n2)cc1,0,-,-,0,0
COc1ccc(Cn2c(=O)c3cccnc3n(CC(=O)Nc3ccc(C)c(F)c3)c2=O)cc1,0,-,-,0,0
Cc1cc(C(=O)COC(=O)c2ccccc2O)c(C)n1CC1CCCO1 (stereo not drawn),0,0,0,0,35µM
COc1ccc(CCNC(=O)CSc2nc3[nH]ncc3c(=O)n2-c2ccccc2Br)cc1OC,0,0,0,0,0
O=C(CSc1nnc(-c2ccc(S(=O)(=O)N3CCCC3)cc2)o1)NCc1ccco1,45µM,0,0,?,0
Cc1ccc(NC(=O)Cc2csc(C)n2)c(C)c1,0,-,-,0,0
NC(=O)C1CCN(CCS(=O)(=O)c2ccc(Cl)cc2)CC1,45µM,0,0,0,0
N#CCSc1nc2ccccc2c(=O)n1CCCC(=O)NCc1ccco1,0,0,0,0,0
O=C(CSc1nc2[nH]ncc2c(=O)n1-c1ccccc1Br)NCc1ccco1,22µM,0,0,0,0
Cc1ccc(Cl)cc1NC(=O)c1cc(-c2ccc3c(c2)OCCO3)on1,0,-,-,0,0
SMILES,Sm TGR inh,AmpC no deterg,AMA1-RON2 inh,AmpC inh detg,FMDV inh
Cc1ccccc1Cn1c(CN2CCCC(C)C2)nc2c1c(=O)n(C)c(=O)n2C (stereo not drawn),0,-,-,0,0
Cc1nn(C)c2c1c(C(F)(F)F)cc(=O)n2CC(=O)NC(C)(C)C,0,-,-,0,0
N=c1n(CCO)c2ccccc2n1CCOc1ccc(Cl)cc1Cl,0,0,0,?,28µM
CCC(=O)Nc1cccc(-c2cnc3ccccc3n2)c1,0,0,0,0,0
O=C(CC(=O)c1ccccc1)Nc1ccc(Cl)cc1,32µM,0,0,0,0
Cc1cc(S(=O)(=O)N2CCCC2)ccc1OCC(=O)NCc1ccco1,40µM,0,0,0,-
